Measured values: PubChem BioAssay (NCATS)
Results filed as inconclusive are left out. Activity calls are given as the source filed them. Unless noted, calls come from the whole dose curve; as a rule, active = well fitted curve in either direction with a large enough effect (not every such curve was filed as active); inconclusive = small, poorly fitted or top-dose-only effect, or another doubt; inactive = flat fitted curve, though single readings scatter.

Columns and labels:
[1] = target: Lysosomal acid glucosylceramidase (Homo sapiens) (UniProt P04062); assay: Glucocerebrosidase-p2 (AID 348; in the data active = potency below about 10 µM; note: potency is the fitted concentration of half-maximal effect); details: purified GBA, blue fluorogenic substrate, 40 min
Chain of Lysosomal acid glucosylceramidase (Homo sapiens) (P04062 whole entry, looked up): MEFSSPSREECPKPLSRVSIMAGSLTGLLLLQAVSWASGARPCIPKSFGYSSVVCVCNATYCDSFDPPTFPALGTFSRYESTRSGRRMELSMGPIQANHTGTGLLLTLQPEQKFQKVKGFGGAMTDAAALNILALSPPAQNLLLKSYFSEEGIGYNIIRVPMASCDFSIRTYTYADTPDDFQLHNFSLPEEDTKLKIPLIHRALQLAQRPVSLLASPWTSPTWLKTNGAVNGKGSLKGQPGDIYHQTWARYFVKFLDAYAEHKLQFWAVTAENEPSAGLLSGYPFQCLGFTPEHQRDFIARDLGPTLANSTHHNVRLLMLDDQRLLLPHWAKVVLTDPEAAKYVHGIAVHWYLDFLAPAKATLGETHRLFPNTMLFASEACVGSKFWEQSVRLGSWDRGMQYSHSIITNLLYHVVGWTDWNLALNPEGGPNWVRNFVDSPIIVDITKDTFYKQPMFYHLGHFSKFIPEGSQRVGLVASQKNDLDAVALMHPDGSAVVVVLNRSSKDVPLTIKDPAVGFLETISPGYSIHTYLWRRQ
Procedure, shortened: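 Normal human glucocerebrosidase (0.2 nM) with blue fluorogenic substrate (80 uM final) in citrate/phosphate pH 5.9 with 10mM sodium taurocholate, 0.01% tween-20; 40 min RT, NaOH/glycine stop; fluorescence Ex 365/Em 440; AC50 from a titration from 0.6 nM upwards.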

[2] = AP1 Signaling Pathway (AID 357); details: ME-180 AP-1-bla reporter, EGF-induced, beta-lactamase ratio, 5 h; note: % is set by controls: 0 for no effect and ±100 for the full control effect
Procedure, shortened: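 ME-180 cells with beta-lactamase reporter under AP-1 response element, stimulated with EC50 EGF; compounds tested in titration series, 5 h at 37 °C. CCF4 substrate added 2.5 h at room temperature; 460/530 nm emission ratio gave %activity and AC50.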

[3] = Stat Signaling Pathway (AID 446); details: ME-180 SIE beta-lactamase reporter, IL-6 stimulated, 5 h;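 note: ME-180 cervical cancer cells given 40 pM IL-6 alongside compound; SIE-controlled beta-lactamase reporter measured as 460/530 nm FRET emission ratio; % is set by controls: 0 for no effect and ±100 for the full control effect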
Procedure, shortened: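 Compound effects on IL-6-induced STAT reporter activity were measured in ME-180 cells. After overnight culture, cells were co-treated with 40 pM IL-6 for 5 hrs before beta-lactamase substrate loading at room temperature.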

[4] = target: Mitogen-activated protein kinase 10 (Mus musculus) (UniProt Q61831); assay: JNK3 AlphaScreen Assay (AID 530);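 note: kinase came from lysate of stimulated human HepG2 cells; signal reports phosphorylation of biotinylated GST-cJun 1-79 at Ser73 with 10 µM ATP; % is set by controls: 0 for no effect and ±100 for the full control effect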
Procedure, shortened: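 HepG2 lysate (IL-1b/TNFa pre-activated) + biotin-GST-cJun 1-79 + anti-pSer73 cJun; cpd titration, 15 min RT; ATP 10 uM start; Tris pH 7.6, MgCl2, DTT, vanadate; beads in EDTA buffer; AlphaScreen.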

[5] = target: 3',5'-cyclic-AMP phosphodiesterase 4B (Homo sapiens) (UniProt Q07343); assay: qHTS Assay for Inhibitors of PDE-IV (AID 607; active = well fitted activation curve with a large enough effect in the main read-out, with a control signal flat, not every such curve was filed as active; note: % of control where 0% means no effect)
Chain of 3',5'-cyclic-AMP phosphodiesterase 4B (Homo sapiens) (Q07343 whole entry, looked up): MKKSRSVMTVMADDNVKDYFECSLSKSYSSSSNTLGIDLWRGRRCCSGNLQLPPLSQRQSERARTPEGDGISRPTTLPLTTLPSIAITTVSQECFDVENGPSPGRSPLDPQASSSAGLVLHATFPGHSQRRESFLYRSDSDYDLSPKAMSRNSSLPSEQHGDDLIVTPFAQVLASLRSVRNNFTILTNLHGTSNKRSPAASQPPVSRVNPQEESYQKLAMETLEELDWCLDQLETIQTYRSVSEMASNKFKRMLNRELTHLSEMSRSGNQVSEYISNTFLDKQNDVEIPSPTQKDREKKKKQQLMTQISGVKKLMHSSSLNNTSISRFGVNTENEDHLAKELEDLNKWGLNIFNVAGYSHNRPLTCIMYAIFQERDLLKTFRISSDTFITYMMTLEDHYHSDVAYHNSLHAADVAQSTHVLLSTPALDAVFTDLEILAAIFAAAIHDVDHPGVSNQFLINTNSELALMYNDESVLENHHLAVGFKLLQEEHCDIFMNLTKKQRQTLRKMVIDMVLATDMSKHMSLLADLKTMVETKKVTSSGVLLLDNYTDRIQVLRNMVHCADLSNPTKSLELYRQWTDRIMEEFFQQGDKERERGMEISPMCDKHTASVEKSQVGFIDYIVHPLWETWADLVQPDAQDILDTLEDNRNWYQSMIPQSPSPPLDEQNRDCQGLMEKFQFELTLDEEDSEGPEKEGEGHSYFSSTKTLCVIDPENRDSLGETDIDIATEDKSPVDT
Procedure, shortened: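 ACTOne HEK293 cells carry a modified cAMP-gated CNG channel and express endogenous PDE4; plated 1000 cells/well, compounds up to 22.9 uM final. Membrane-potential dye fluorescence (ex 535/em 590) was read; parental cells received 10 uM forskolin + 100 uM RO 20-1724.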

[6] = qHTS Assay for Lipid Storage Modulators (AID 1519; calls by dose curve); details: Drosophila S3 cells, BODIPY lipid droplet/cell ratio, laser cytometry, cells loaded with oleic acid
Procedure, shortened: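 Cells seeded at 5,000 per well were treated with compounds over a concentration series and loaded with oleic acid (400 uM, as added). Lipid droplet fluorescence (488 nm excitation, 500-530 nm channel) was read by laser-scanning cytometry and normalized to 20 uM Triacsin C.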

[7] = target: Ubiquitin carboxyl-terminal hydrolase 1 (Homo sapiens) (UniProt O94782); assay: Inhibitors of USP1/UAF1: Pilot qHTS (AID 504865; active = well fitted curve in the direction sought with a large enough effect; an effect the other way counts as inactive or inconclusive;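 note: rhodamine fluorescence freed from ubiquitin-rhodamine substrate followed over time; top concentration of the series differs between compounds; % is set by controls: 0 for no effect and ±100 for the full control effect; nearly all actives have a fitted effect of over 35% in size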)
Chain of Ubiquitin carboxyl-terminal hydrolase 1 (Homo sapiens) (O94782 whole entry, looked up): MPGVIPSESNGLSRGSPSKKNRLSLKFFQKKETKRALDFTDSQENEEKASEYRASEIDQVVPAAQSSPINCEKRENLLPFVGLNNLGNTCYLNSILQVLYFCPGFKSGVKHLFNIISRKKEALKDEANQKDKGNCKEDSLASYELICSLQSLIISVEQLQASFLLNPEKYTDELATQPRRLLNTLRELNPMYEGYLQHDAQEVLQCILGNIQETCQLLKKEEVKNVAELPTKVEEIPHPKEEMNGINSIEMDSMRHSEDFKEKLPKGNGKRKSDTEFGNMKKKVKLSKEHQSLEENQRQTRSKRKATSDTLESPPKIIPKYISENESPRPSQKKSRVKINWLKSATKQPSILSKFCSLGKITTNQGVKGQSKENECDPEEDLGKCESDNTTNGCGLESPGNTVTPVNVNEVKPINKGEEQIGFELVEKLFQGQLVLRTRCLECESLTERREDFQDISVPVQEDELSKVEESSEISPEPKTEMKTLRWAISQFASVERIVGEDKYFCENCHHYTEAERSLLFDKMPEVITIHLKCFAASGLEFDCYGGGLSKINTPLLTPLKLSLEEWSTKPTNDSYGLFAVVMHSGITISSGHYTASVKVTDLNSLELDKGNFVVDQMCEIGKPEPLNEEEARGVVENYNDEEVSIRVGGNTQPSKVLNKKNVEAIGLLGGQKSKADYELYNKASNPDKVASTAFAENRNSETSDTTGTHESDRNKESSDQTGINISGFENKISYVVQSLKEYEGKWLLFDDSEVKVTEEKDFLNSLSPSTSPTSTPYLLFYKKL
Procedure, shortened: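 Deubiquitinase activity followed as kinetic rhodamine fluorescence release from 150 nM Ub-Rho. 1 nM USP1/UAF1 with compound, after 15 min room-temperature preincubation, in HEPES pH 7.8 buffer containing TCEP, EDTA, BSA and Tween-20.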

[8] = target: Cytochrome P450 1A2 (Homo sapiens) (UniProt P05177); assay: p450-cyp1a2 (AID 410; calls by dose curve; note: potency is the fitted concentration of half-maximal effect;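 for activity change, negative = inhibition: -100% = full effect of reference inhibitor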)
Chain of Cytochrome P450 1A2 (Homo sapiens) (P05177 whole entry, looked up): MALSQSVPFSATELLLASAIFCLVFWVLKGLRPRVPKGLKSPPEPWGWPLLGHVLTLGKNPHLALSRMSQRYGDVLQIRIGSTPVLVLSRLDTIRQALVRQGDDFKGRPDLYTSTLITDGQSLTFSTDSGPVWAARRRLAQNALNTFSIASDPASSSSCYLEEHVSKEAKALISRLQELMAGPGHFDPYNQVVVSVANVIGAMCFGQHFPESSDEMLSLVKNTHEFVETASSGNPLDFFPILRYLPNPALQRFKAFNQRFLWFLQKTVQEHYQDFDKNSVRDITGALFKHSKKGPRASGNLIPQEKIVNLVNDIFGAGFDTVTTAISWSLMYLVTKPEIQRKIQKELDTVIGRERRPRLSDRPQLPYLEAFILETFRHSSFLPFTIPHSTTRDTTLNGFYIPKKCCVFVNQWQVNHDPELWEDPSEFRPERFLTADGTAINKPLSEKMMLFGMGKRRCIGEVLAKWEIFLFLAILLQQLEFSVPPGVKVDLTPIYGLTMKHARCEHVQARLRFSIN
Procedure, shortened: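 Read-out is luminescence from luciferin produced by CYP1A2 demethylation of Luciferin-ME (100uM, at Km). Detection reagent stopped the 60 min NADPH-dependent reaction; signals were normalized to 57 uM furafylline.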

[9] = NFAT Signaling Pathway (AID 444); details: Jurkat NFAT-bla M1, carbachol, beta-lactamase ratio, 5 h; at 7.69 µM (top of the series) unless noted;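 note: carbachol stimulus at about its EC50 of 1 µM final; % is set by controls: 0 for no effect and ±100 for the full control effect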
Procedure, shortened: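 Jurkat cells with NFAT-driven β-lactamase reporter and co-expressed M1 receptor, stimulated with carbachol (final 1 uM, ~EC50), compound titration, 5 h at 37 °C. CCF4 loaded 1 h at RT; 460/530 nm ratio gave %activity and AC50.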

[10] = target: Glucocorticoid receptor (Homo sapiens) (UniProt P04150); assay: GR-GFP Redistribution (AID 450;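 active = compounds whose dose series gives a full or clear partial fitted curve of increased nuclear translocation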; note: potency is the fitted concentration of half-maximal effect); details: U2OS GR-GFP nuclear translocation, laser cytometry, 2 h
Chain of Glucocorticoid receptor (Homo sapiens) (P04150 whole entry, looked up, the tested form may be a part): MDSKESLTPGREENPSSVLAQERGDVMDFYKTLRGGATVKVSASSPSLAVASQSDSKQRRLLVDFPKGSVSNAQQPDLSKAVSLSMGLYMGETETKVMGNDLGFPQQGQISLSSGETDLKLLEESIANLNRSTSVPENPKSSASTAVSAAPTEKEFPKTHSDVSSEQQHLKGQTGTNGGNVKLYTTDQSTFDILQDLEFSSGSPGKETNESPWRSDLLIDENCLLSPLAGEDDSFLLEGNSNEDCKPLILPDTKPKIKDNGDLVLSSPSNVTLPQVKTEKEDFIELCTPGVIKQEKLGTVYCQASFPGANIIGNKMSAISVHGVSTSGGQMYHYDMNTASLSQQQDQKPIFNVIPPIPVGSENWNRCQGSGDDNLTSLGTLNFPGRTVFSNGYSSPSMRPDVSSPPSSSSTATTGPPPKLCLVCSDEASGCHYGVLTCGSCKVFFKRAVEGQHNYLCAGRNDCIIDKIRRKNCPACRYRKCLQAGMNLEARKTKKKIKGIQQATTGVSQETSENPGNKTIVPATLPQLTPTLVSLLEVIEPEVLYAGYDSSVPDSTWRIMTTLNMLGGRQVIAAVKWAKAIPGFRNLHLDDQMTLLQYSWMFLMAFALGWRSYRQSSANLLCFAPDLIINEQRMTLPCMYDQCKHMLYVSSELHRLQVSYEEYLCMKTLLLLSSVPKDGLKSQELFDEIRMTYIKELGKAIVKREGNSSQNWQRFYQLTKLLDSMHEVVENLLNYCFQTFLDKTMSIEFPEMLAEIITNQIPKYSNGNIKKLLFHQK

[11] = target: Glucocorticoid receptor (Homo sapiens) (UniProt P04150); assay: GR-EFC Redistribution (AID 451; calls by dose curve; note: potency is the fitted concentration of half-maximal effect); details: CHO-K1 GR-EFC translocation, beta-gal luminescence, 2 h
Procedure, shortened: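 CHO-K1 cells expressing nuclear EA and GR-ED fragments of b-gal; compounds titrated up to 46 uM final, 2 h at 37 C. GR nuclear translocation read as complemented b-gal luminescence after 1 h RT detection.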

[12] = target: Cytochrome P450 3A4 (Homo sapiens) (UniProt P08684); assay: qHTS Assay for Activators of Cytochrome P450 3A4 (AID 885; active = well fitted curve in the direction sought with a large enough effect; an effect the other way counts as inactive or inconclusive; note: nearly all actives have a fitted effect of over 65% in size)
Chain of Cytochrome P450 3A4 (Homo sapiens) (P08684 whole entry, looked up): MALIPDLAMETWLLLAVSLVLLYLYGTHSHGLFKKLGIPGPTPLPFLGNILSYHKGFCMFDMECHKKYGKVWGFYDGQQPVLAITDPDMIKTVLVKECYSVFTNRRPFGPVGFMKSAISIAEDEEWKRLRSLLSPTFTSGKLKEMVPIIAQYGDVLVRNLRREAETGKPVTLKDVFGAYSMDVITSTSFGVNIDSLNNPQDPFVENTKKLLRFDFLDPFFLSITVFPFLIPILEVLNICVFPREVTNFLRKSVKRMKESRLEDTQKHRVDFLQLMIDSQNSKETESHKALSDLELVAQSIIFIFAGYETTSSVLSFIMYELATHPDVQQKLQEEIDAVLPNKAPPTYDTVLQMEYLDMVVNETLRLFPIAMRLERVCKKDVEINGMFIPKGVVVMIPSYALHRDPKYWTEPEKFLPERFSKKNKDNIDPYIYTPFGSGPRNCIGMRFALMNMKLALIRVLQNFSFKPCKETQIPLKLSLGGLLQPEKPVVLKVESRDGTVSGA
Procedure, shortened: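 CYP3A4 activity: Luciferin-PPXE O-dealkylation, 25uM substrate, 200mM KPO4, RT throughout. Read-out is luciferase luminescence; higher values reflect activation.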

[13] = target: Cytochrome P450 2C19 (Homo sapiens) (UniProt P33261); assay: qHTS Assay for Inhibitors and Substrates of Cytochrome P450 2C19 (AID 899; active = well fitted curve in the direction sought with a large enough effect; an effect the other way counts as inactive or inconclusive; note: potency is the fitted concentration of half-maximal effect; nearly all actives have a fitted effect of over 60% in size)
Chain of Cytochrome P450 2C19 (Homo sapiens) (P33261 whole entry, looked up): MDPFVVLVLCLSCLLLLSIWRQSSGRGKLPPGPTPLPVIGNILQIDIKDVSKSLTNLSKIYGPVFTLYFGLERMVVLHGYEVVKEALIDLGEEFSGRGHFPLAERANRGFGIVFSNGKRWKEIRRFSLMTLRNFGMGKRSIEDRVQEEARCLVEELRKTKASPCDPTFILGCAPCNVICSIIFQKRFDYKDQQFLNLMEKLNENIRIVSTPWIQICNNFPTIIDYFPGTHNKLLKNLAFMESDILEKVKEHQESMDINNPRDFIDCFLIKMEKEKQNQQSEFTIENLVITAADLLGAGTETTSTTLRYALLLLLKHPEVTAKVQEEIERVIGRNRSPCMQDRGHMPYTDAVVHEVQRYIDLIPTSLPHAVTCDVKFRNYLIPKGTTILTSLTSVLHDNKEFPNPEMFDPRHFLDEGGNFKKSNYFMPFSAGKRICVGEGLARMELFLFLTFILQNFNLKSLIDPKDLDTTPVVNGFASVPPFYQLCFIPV
Procedure, shortened: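 5 nM human CYP2C19 with 10uM Luciferin-H EGE (at KM) in 50mM KPO4, compound preincubated 10 min at 37C, then NADPH regeneration for 60 min at 37C. Luciferin read by luminescence after detection reagent; normalized to 57uM ketoconazole as full inhibition.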

[14] = Confirmation and Secondary Assay for Modulators of Hemoglobin Beta Chain Splicing at IVS2 654 locus (AID 910; active = well fitted curve in the direction sought with a large enough effect; an effect the other way counts as inactive or inconclusive;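 note: HeLa cells stably carrying EGFP split by mutant beta-globin IVS2-654 intron; % of control where 0% means no effect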)
Procedure, shortened: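 HeLa cells stably expressing EGFP interrupted by β-globin IVS2-654 intron, seeded overnight in Opti-MEM/2% FCS, then treated 2 days at 37 °C. Restored splicing read as total peak GFP intensity per well by laser scanning cytometry (488 nm excitation, 500–520 nm emission); 500 nM antisense PNA as control.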

[15] = Confirmation and Secondary Assay for Modulators of Hemoglobin Beta Chain Splicing at IVS2 705 locus (AID 930; active = well fitted curve in the direction sought with a large enough effect; an effect the other way counts as inactive or inconclusive;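 note: HeLa cells stably expressing the EGFP-705 splicing reporter; GFP fluorescence per well restored by corrected splicing of the IVS2-705 intron in EGFP; % of control where 0% means no effect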)
Procedure, shortened: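 Splice-correction reporter: EGFP cDNA split by beta-globin intron 2 bearing the 705 mutation, stably in HeLa. Compound incubation 2 days, 37C; fluorescent objects 5-250 µm summed per well.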

[16] = qHTS Assay for Identification of Small Molecule Agonists for Hypoxia Response Element Signaling Pathway (AID 914; active = well fitted activation curve with a large enough effect in the signal ratio, with a control signal flat, not every such curve was filed as active; the % refers to the signal ratio; note: % of control where 0% means no effect); details: ME-180 (cervical carcinoma) HRE-bla reporter, beta-lactamase ratio, CoCl2, 17 h; activation: stronger effect = higher value
Procedure, shortened: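 Cells were plated overnight, pin-dosed with compound in a titration series, co-stimulated with EC50 CoCl2 and incubated 17 hours at 37 degrees Celsius. CCF4 substrate was then loaded, and AC50 values came from the 460nm/530nm ratio.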

[17] = measured here: cell count channel max response
[18] = measured here: lipid channel max response
[19] = at 7.69 µM (top of the series) unless noted

CN1[C@@H]2CC[C@H]1CC(OC(=O)[C@@H](O)c1ccccc1)C2 (some centres undefined)
8.69%: max response [6, 18]
4.94%: max response [6, 17]
inactive: Potency [1] > 11.4 µM | activity change, negative = inhibition ([2]; at 7.69 µM (top of the series)) 9.45% | activity change, negative = inhibition ([2]; at 17.2 µM (top of the series)) -8.08% | activity change, negative = inhibition ([2]; at 38 µM (top of the series)) -8.54% | activity, negative = inhibition ([3]; at 7.69 µM (top of the series)) -3.56% | activity, negative = inhibition ([3]; at 17.2 µM (top of the series)) 8.85% | Potency [4] | Potency [5] | activity change, negative = inhibition ([6]; at 25.7 µM (top of the series)) 2.61% | Potency [7]

COc1ccc2[nH]cc(CCNc3ncnc4ccc(-c5ccc(C(=O)N(C)C)cc5)cc34)c2c1
-23.3%: max response [6, 17] | max response [6, 18]
inactive: Potency [1] > 11.4 µM | activity change, negative = inhibition [2, 19] -28% | activity change, negative = inhibition [9] 5.5% | activity, negative = inhibition [3, 19] -28.2% | Potency [10] > 46 µM | Potency [11] > 46 µM | Potency [4] | Potency [5] | Potency [12] | Potency [14] | outcome [15] | activity change, negative = inhibition ([6]; at 57.5 µM (top of the series)) 0.717%
active: Potency [8] 12.6 µM | Potency [13] 7.94 µM

Cc1cccc(CNc2ccnc(-c3ccccc3CN(C)C)n2)c1
inactive: Potency [1] 11.5 µM | activity change, negative = inhibition [2, 19] -18% | activity change, negative = inhibition [9] -18.8% | activity, negative = inhibition [3, 19] -5.22% | Potency [11] > 46 µM | Potency [4] | Potency [12] | outcome [15] | activity change, negative = inhibition ([6]; at 57.5 µM (top of the series)) 3.61% | Potency [7]
-8.06%: max response [6, 17]
active: Potency [8] 3.16 µM
-5.18%: max response [6, 18]

COc1ccccc1-c1cncnc1NCc1cccc(C)c1
active: Potency [8] 5.01 µM | Potency [13] 0.398 µM
7.88%: max response [6, 17]
19.2%: max response [6, 18]
inactive: Potency [1] > 11.4 µM | activity change, negative = inhibition [2, 19] -3.97% | activity change, negative = inhibition [9] -21.2% | activity, negative = inhibition [3, 19] -6.93% | Potency [10] > 46 µM | Potency [11] > 46 µM | Potency [4] | Potency [12] | Potency [14] | outcome [15] | activity change, negative = inhibition ([6]; at 57.5 µM (top of the series)) 10.8%

Cc1nc2cnc(N(C)C)nc2n(Cc2cccs2)c1=O
active: Potency [8] 1.26 µM
inactive: Potency [1] > 11.4 µM | activity change, negative = inhibition [2, 19] -12% | activity change, negative = inhibition [9] -7.11% | activity, negative = inhibition [3, 19] -2.49% | Potency [10] > 9.22 µM | Potency [11] > 46 µM | Potency [4] | Potency [12] | activity change, negative = inhibition ([6]; at 57.5 µM (top of the series)) 3.99%
16.8%: max response [6, 18]
10.1%: max response [6, 17]

Cn1cccc1C(=O)N1CCC2(CC1)CN(Cc1cc(C(F)(F)F)cc(C(F)(F)F)c1)C2
inactive: Potency [1] > 11.4 µM | activity change, negative = inhibition [2, 19] -5.13% | activity change, negative = inhibition [9] 15.4% | activity, negative = inhibition [3, 19] -14.1% | Potency [11] > 46 µM | Potency [4] | Potency [5] | activity change, negative = inhibition ([6]; at 57.5 µM (top of the series)) -8.03%
active: Potency [8] 10 µM
-0.271%: max response [6, 17]
-4.98%: max response [6, 18]

O=C(c1cc(C(F)(F)F)cc(C(F)(F)F)c1)N1CCC2(CC1)CCN(c1ncccn1)CC2
23.2%: max response [6, 18]
inactive: Potency [1] > 11.4 µM | activity change, negative = inhibition [2, 19] -11.6% | Potency [8] | activity change, negative = inhibition [9] 28.8% | activity, negative = inhibition [3, 19] -7.73% | Potency [11] > 46 µM | Potency [4] | Potency [5] | activation [16] 1.37% | activity change, negative = inhibition ([6]; at 57.5 µM (top of the series)) 3.41%
13.8%: max response [6, 17]

COCCNc1nc(-c2cccc(OC)c2)nc2ccccc12
-0.48%: max response [6, 18]
5.13%: max response [6, 17]
active: Potency [8] 0.2 µM
inactive: Potency [1] > 11.4 µM | activity change, negative = inhibition [2, 19] -3.79% | activity change, negative = inhibition [9] 0.846% | activity, negative = inhibition [3, 19] -13.7% | Potency [10] > 46 µM | Potency [11] > 46 µM | Potency [4] | Potency [12] | outcome [15] | activity change, negative = inhibition ([6]; at 57.5 µM (top of the series)) -5.01%
